# Screening results deposited in PubChem by National Center for Advancing Translational Sciences (NCATS).
# TbPYK inhibitor: T. brucei pyruvate kinase inhibition; TbPYK enzyme, Kinase-Glo Plus ATP luminescence, 45 min; Potency, µM (top dose mostly 76.8 µM), for the others: top-dose activity, negative = inhibition, hits mostly inhibitors; 0.12% of 410,000 active; AID 624173; further: nearly all actives have a fitted effect of over 50% in size
#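 T. brucei PYK with substrate was exposed to pin-transferred compounds across a concentration series, then started with 130 uM ADP (final). After 45 min at room temperature, Kinase-Glo Plus luminescence was read, normalized and curve-fitted.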
# LmPK inhibitor: inhibitors of Leishmania mexicana pyruvate kinase; Potency, µM (titrated, usually from 57.5 µM), without a hit: at the highest dose activity change, negative = inhibition, most hits filed as inhibitors; purified LmPK, Kinase-Glo ATP luminescence, 1 h; 0.37% of 290,000 active; Q27686
# Target sequence (Q27686 whole entry, looked up): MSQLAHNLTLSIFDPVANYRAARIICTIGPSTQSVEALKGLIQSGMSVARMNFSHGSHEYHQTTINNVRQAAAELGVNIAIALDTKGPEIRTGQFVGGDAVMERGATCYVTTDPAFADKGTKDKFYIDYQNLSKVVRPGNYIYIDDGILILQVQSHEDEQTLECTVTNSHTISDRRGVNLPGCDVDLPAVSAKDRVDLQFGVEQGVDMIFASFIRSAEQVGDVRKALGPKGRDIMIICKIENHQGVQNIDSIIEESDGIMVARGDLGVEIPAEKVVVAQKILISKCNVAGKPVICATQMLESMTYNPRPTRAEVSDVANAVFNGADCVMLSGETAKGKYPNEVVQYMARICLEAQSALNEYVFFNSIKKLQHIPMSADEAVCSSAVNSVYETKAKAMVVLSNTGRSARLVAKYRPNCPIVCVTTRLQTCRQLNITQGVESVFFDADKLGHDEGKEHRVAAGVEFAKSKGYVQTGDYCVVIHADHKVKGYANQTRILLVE
#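 ATP generated from ADP (0.1 mM) and PEP (0.5 mM) by 0.1 nM LmPK over 1 h at room temperature (pH 7.2 imidazole buffer) was detected by coupled luciferase luminescence. Values were normalized to uninhibited and no-enzyme wells.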
# Sm TGR inh: blocks Schistosoma mansoni thioredoxin glutathione reductase; Q962Y6; purified TGR, DTNB reduction, TNB absorbance 405 nm; Potency, µM (highest dose often 114 µM), for inactives: at the highest dose activity change, negative = inhibition, most hits filed as inhibitors; 3% of 360,000 active; further: nearly all actives have a fitted effect of over 60% in size
#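 TGR 20 nM + NADPH 100 uM (dispensed conc.), cpd preinc 15 min RT; start with NADPH (500 uM addition) then DTNB (15 mM addition). Kinetic TNB absorbance, 405 nm filter. Four-parameter Hill fit across titration.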
# RE007 growth inh: less growth of the S. pombe RE007 Vpr strain; AID 651644; S. pombe RE007 Vpr strain, BacTiter-Glo ATP luminescence, 24 h; 0.21% of 360,000 active; Potency, µM (series often up to 92.2 µM), for inactives: at the highest dose activity change, negative = less growth, most hits filed as inhibitors; active means well fitted falling curve with a large enough effect; inconclusive means small, poorly fitted or top-dose-only effect; inactive means no such curve, though single readings can be large or run the other way; further: nearly all actives have a fitted effect of over 50% in size
#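 Fission yeast RE007 carrying one integrated HIV-1 vpr copy, seeded at OD 0.01 in PMG+AL medium with 23 nL pinned compound. Grown 24 h at 30 degrees; viability read by BacTiter-Glo luminescence after 5 min.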
# AMA1-RON2 inh: disrupts binding of P. falciparum AMA1 to RON2; AlphaScreen AMA1-biotinylated RON2 peptide binding; Potency, µM (top dose mostly 58.2 µM), inactives show at the top dose activity change, negative = inhibition, most hits filed as inhibitors; 0.2% of 360,000 active;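 further: 0% = vehicle wells and -100% = peptide control; nearly all actives have a fitted effect of over 45% in size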
#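 AMA1 (3D7) with his tag at 25 nM final met compounds first, then biotinylated RON2 peptide at 25 nM; detection used donor plus acceptor beads, 10 µg/mL apiece, read by AlphaScreen after 30 min at room temperature.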
# * = called active by the depositor; ? = inconclusive; . = no result shown; [ ] = dose if it differs, or a comment. Hits are enriched below; roughly 3.2% of the tested compounds scored in any of these assays. Unless noted, the call rests on the fitted dose curve; in most records, active means well fitted curve in the direction sought with a large enough effect; inconclusive means small, poorly fitted or top-dose-only effect, or another doubt; inactive means no such curve, though single readings can be large; an effect the other way counts as inactive or inconclusive. Unless noted, on the % scale 0 is the no-effect control and ±100 the full control effect; potency means the concentration at half of the fitted maximal effect.
SMILES,TbPYK inhibitor,LmPK inhibitor,Sm TGR inh,RE007 growth inh,AMA1-RON2 inh
O=C(O)c1cccc(NC2=C(n3nnc4ccccc43)C(=O)c3ccccc3C2=O)c1,-7.1%,-2.8%,44.7µM*,15.4%,-5.6%
CCC1CCCCN1C(=O)COc1ccccc1NC(C)=O (stereo not drawn),0.0%,4.2%,50.1µM*,17.0%,-11.4%
CCOC(=O)N1CCc2c(sc3c2c(=O)n(CCc2ccccc2)c(=O)n3Cc2c(F)cccc2Cl)C1,2.1%,.,1.7%,.,.
C/C(=N/NC(=O)c1ccccn1)c1ccco1,?,14.1µM*,-29.3%,-12.1%,5.2%
c1ccc(-c2cc(-c3nn4c(-c5ccco5)nnc4s3)c3ccccc3n2)cc1,-21.8%,4.3%,20µM*,0.7%,-14.3%
C=C1C(=O)O[C@@H]2C[C@@H](C)[C@@H]3C=CC(=O)[C@@]3(C)[C@@H](O)[C@H]12,3.7%,-3.4%,25.1µM*,4.7%[18.4 µM],9.7%
COC(=O)C(NC(=O)CCc1c(C)nc2c(-c3ccccc3)c(C)nn2c1C)C(C)C (stereo not drawn),-13.7%,.,-13.6%,.,.
O=C(/C=C/NNC(=O)c1ccccc1)c1ccccc1,-3.7%,5.0%,0.0%,-7.5%,89.6%
CCNc1ccc2noc3c2c1C(=O)c1ccccc1-3,?,-14.0%,1.8%,-20.3%,?
COc1cc(-c2noc(-c3ccc(NCc4cccnc4)c([N+](=O)[O-])c3)n2)cc(OC)c1OC,-5.4%,.,0.6%,.,.
O=C1c2ccccc2C(=O)N1/N=C/c1ccc(O)c(O)c1O,?,-7.4%,50.1µM*,-7.8%,-22.9%
O=C(O)C(O)c1ccccc1 (stereo not drawn),-4.5%,2.4%,-1.6%,4.0%[18.4 µM],-1.7%
O=C(CSc1nc2c([nH]c3ccccc32)c(=O)n1-c1ccc(Cl)cc1)N1CCOCC1,2.9%,.,5.3%,.,.
CCN1CCN(c2ccc([N+](=O)[O-])c(Sc3nc4ccccc4[nH]3)c2)CC1,-0.1%,5.9%,0.2%,-0.5%,0.0%
CCC(=O)N1CCc2cc(S(=O)(=O)NC(C(=O)NCCc3ccc(OC)c(OC)c3)C(C)C)ccc21 (stereo not drawn),0.0%,.,-7.8%,.,.
Oc1ccc(/C=N/N(c2ccccc2)c2ccccc2)c(O)c1O,.,-4.8%,39.8µM*,.,.
COc1ccc(C(=O)Nc2cccc(-c3cn4ccsc4n3)c2)c(OC)c1,-3.1%,.,1.5%,.,.
COc1ccc(N2CCN(Cc3cc4c(cc3Br)OCCO4)CC2)cc1,-1.1%,2.7%,5.2%,5.2%,12.6µM*
Cc1cccc(NC(=O)c2onc3c2CCCC3)c1C,-11.4%,?,-16.4%,3.98µM*,9.8%
Cc1ccc(N/N=C/c2cccnc2)cc1,-13.8%,-6.0%,?,23.3%,-12.0%
CCOC(=O)c1noc2ncnc(Nc3ccc(C)c(F)c3)c12,0.4%,.,6.2%,.,.
O=C(CN(CCc1ccccc1)C(=O)Cn1nnc(-c2cccs2)n1)NCc1ccco1,8.0%,3.9%,50.1µM*,15.8%,-1.9%
Cc1cc(NC(=O)CN(C)S(=O)(=O)c2ccc(-c3ccc(=O)[nH]n3)s2)ccc1Br,2.7%,2.4%,-1.4%,24.4%,12.5%
COc1ccc(C2(CNC(=O)C(=O)Nc3ccc(F)cc3)CCCC2)cc1OC,1.2%,.,-6.6%,.,.
CCOc1ccccc1NC(=O)c1c(NCc2cccs2)sc2c1CCCCC2,-14.4%,.,6.6%,.,.
SMILES,TbPYK inhibitor,LmPK inhibitor,Sm TGR inh,RE007 growth inh,AMA1-RON2 inh
CCOC(=O)c1ccccc1OC(=O)CS(=O)c1ccccc1[N+](=O)[O-] (stereo not drawn),-14.8%,-3.1%,.,3.8%,4.5%
COc1ccc(CN2C(=O)NC(=O)/C(=C/c3ccc([N+](=O)[O-])s3)C2=O)cc1,?,-8.5%,1.12µM*,?,-15.1%
O=C(C1=C[C@H](C2CCCCC2)C[C@H](OCCCCO)O1)N1CCN(Cc2ccccc2)CC1,7.4%,11.1%,35.5µM*,1.6%,-14.5%
CC(/C=N/NC(=O)c1nnn(-c2nonc2N)c1CN(C)C)=C\c1ccco1,-1.1%,1.1%,44.7µM*,-8.7%,72.9%
CCOc1ccccc1N1C(=O)CC(Sc2n[nH]c(-c3ccccc3)n2)C1=O (stereo not drawn),?,-0.4%,0.562µM*,?,56.6%
O=C(O)CC1C(=O)NCCN1C/C=C/c1ccccc1 (stereo not drawn),4.0%,2.0%,39.8µM*,6.5%,16.7%
CN(Cc1ccco1)C(=O)C(Cc1ccccc1)NS(=O)(=O)c1ccc2c(c1)CCC(=O)N2 (stereo not drawn),-4.2%,-2.4%,39.8µM*,-1.8%,-6.1%
Cn1c2ccccc2c2c(C(=O)N3CCN(c4cccc(Cl)c4)CC3)cn(C3CCCCC3)c(=O)c21,4.6%,.,1.3%,.,.
COc1cccc(CCNC(=O)CC2C(=O)NCCN2Cc2ccc(Cl)c(F)c2)c1 (stereo not drawn),2.0%,-0.6%,.,-4.4%,18.8%
